Beta apoptosis: blocks beta cell apoptosis; INS-1E cytokine-induced death, ATP luminescence, 48 h; percent of positive-control rescue, neutral wells zero; protection from apoptosis, % (test concentration not listed); 300,000 tested, 0.8% active; AID 435005;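 active = Every replicate reaches about 75%, or at least half do and their mean reaches it too, limit read from the data; inconclusive = At least half of replicates reach the limit but their mean does not; inactive = Under half of replicates reach the limit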;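 also: 0% = cytokine-treated negative control wells and 100% = positive control rescue; higher means more ATP so stronger rescue from cytokine killing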
697 NFkB inh: inhibitors of the PMA/ionomycin-induced NF-kB reporter in 697 B cells; 697 B-cell NF-kB luciferase reporter, 16 h; inhibition, % at 4 µM; 330,000 tested, 0.33% active; AID 435022; in the data active = inhibition above about 35%
Gli-Sufu antag: Gli-Sufu pathway antagonism; Sufu-KO-LIGHT fibroblasts, Gli luciferase reporter luminescence; inhibition, % at 5 µM; 340,000 tested, 0.74% active;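 active = inhibition above about 55%, limit read from the data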;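 also: 0% = DMSO-treated cells and 100% = wells with medium but no cells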
CSC inhib: cancer stem cell inhibition; cancer stem cell-like cells viability, luminescence; inhibition, % at 7.5 µM; 300,000 tested, 1.1% active; in the data active = inhibition above about 75%; inconclusive = no clear call, values can overlap the other calls; tested in HMLE shEcad cells
Jurkat NFkB inh: lowers PMA/ionomycin-induced NF-kB signal in Jurkat cells | PMA/ionomycin-induced NF-kB luciferase reporter, luminescence | inhibition, % at 4 µM | 330,000 tested, 0.53% active; in the data active = inhibition above about 50%
Mdm2-MdmX inh: disrupts the human Mdm2-MdmX interaction; O15151+Q00987; SaOS-2 split-luciferase Mdm2/MdmX complementation, luminescence; inhibition, % at 8 µM; 330,000 tested, 3% active; AID 485346;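 active = inhibition of at least 50% at 8 µM in the primary screen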
Mdm2-MdmX conf: human Mdm2/MdmX binding inhibition, confirmed; inhibition, % at 8 µM; AID 489028; shares compounds with Mdm2-MdmX inh; 10,000 tested, 55% active; luminescent assay; in the data active = inhibition above about 40%
FLuc counter: inhibits full-length luciferase, flagging false Mdm2/MdmX hits. 6,200 tested, 77% active. shares compounds with Mdm2-MdmX inh. SaOS-2 full-length luciferase counterscreen, luminescence. AID 504607. inhibition, % at 8 µM;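 active = mean inhibition at 8 µM reaching about 37%, which flags the compound as non-specific, limit read from the data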;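 also: p53-null SaOS-2 cells with luciferase driven by a doxycycline-inducible promoter; compound on cells about two nights before reading with doxycycline added after day one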
Active calls of the source: *; ? = inconclusive; / = no result given; + = active, no number. The list is not random: actives were taken first. Their share in the collection is about 4.5%.

SMILES	Beta apoptosis	697 NFkB inh	Gli-Sufu antag	CSC inhib	Jurkat NFkB inh	Mdm2-MdmX inh	Mdm2-MdmX conf	others
Cc1noc(C)c1CSc1nc2ccccc2c(=O)n1-c1ccc(F)cc1F	14	-8	10	55	49	66*	53*	FLuc counter=58*
OC(COCC(F)(F)C(F)(F)C(F)(F)C(F)F)Cn1c2ccc(Cl)cc2c2cc(Cl)ccc21 (stereo not given)	/	-31	4	116*	-15	95*	28
CCc1nn2c(N3CCOCC3)cc(C)nc2c1-c1ccccc1	-3	11	-11	-5	0	10	/
O=C(NCCCCNC(=O)c1ccc(Br)cc1)c1ccc(Br)cc1	-14	21	39	-1	0	77*	21
COc1ccc(NC(=O)CN(C)C(=O)/C=C/c2ccc(OCc3ccccc3)cc2)cc1	33	1	5	/	23	52*	22
COc1ccccc1NC(=O)NC1(C(=O)N2CCC(C)CC2)CCCCC1	2	-2	18	-11	10	6	/
CCCCN(CC)CCCNC(=O)c1cc2c(=O)n(CC)c3ccccc3c2s1	4	22	39	9	-10	79*	60*	FLuc counter=55*
COc1ccc(NC(=O)c2cc3nc(-c4ccccc4)cc(-c4ccccc4)n3n2)c(OC)c1	10	-12	6	/	-3	64*	5
Cc1nn(Cc2ccc(Cl)c(Cl)c2)c(C)c1NC(=O)c1sc2ccccc2c1Cl	-3	15	-4	-14	-2	53*	14
CN(c1ccccc1)S(=O)(=O)c1cccc(NC(=O)C2=NN(c3ccccc3)C(=O)CC2)c1	8	-30	10	22	-16	16	/
Cc1cccc(Nc2nnc(SCC(=O)NC(=O)Nc3ccc4c(c3)OCCO4)s2)c1	0	21	-4	18	7	91*	24
O=C(NC1CCCC1)C(c1ccncc1)N(C(=O)Cn1nnc(-c2ccccc2F)n1)c1cccc(F)c1 (stereo not given)	0	-4	20	4	-10	2	/
Cc1cccc(NC(=O)COC(=O)CCc2c[nH]c3ccccc23)c1	-2	15	5	/	-1	16	/
O=C1NCCc2c1[nH]c1c(Cl)ccc(Cl)c21	-17	-24	-3	/	-5	77*	63*	FLuc counter=48*
Cc1sc2nc(-c3ccncc3)[nH]c(=O)c2c1-c1ccccc1	0	21	/	8	5	-20	/
CCCc1nc2cc3c(cc2[nH]1)n(C)c(=O)n3C	-7	23	8	-5	-4	-23	/
C/C(=N\NC(=O)c1cccc(N/N=C(\C)c2ccc([N+](=O)[O-])cc2)c1)c1ccc([N+](=O)[O-])cc1	3	4	-7	7	5	69*	27
COc1ccccc1Nc1nnc(SCC(=O)c2c(N)n(C3CC3)c(=O)[nH]c2=O)s1	3	-5	7	6	-1	27	/
O=C(Nc1ccccc1NC(=O)c1csnn1)c1csnn1	/	0	-3	-8	13	5	/
NC(=O)NC(CC(=O)NNC(=O)c1cccs1)c1ccc(Cl)cc1 (stereo not given)	-5	-1	7	-14	7	-13	/
O=C(Nc1ccccc1)Nc1ccc(Br)cc1F	2	-106	2	-11	-64	-70	/
CC(=O)Nc1ccc(Cc2ccc3[nH]c(=O)cc(C)c3c2)cc1	3	-36	/	2	-42	68*	41*	FLuc counter=69*
COc1cccc(-c2nn(C)c3sc(C(=O)NCc4ccc(C)o4)cc23)c1	-19	-5	11	-3	-20	70*	15
CC(C)C(=O)NC(c1cccc([N+](=O)[O-])c1)c1ccc2cccnc2c1O (stereo not given)	/	-32	74*	100*	35	81*	90*	FLuc counter=52*
CCn1c(-c2ccc(N)cc2)nc2ccccc21	-5	-19	-10	-9	-13	13	/
SMILES	Beta apoptosis	697 NFkB inh	Gli-Sufu antag	CSC inhib	Jurkat NFkB inh	Mdm2-MdmX inh	Mdm2-MdmX conf	others
Cc1ccc2nc(-c3ccccn3)c(Nc3ccccc3C)n2c1	101*	-8	0	?	-9	86*	75*	FLuc counter=36
O=C(CNc1cccc(S(=O)(=O)N2CCOCC2)c1)N1CCc2ccccc21	/	13	-12	/	-12	-1	/
CCOC(=O)CCc1nc2ccccc2[nH]1	-7	14	0	-4	4	-6	/
Cc1ccc(S(=O)(=O)N2CCOCC2)cc1NC(=O)Cn1nc(C)c([N+](=O)[O-])c1C	-2	-6	-8	-9	-14	5	/
CCN1C(=O)c2cccc3c(NC(=O)C(C)(C)C)ccc1c23	/	11	3	-22	-2	17	/
Cc1ccc(-c2nc(NC(=O)c3nn(C)cc3[N+](=O)[O-])sc2C)cc1	116*	5	11	/	21	79*	100*	FLuc counter=53*
CCOc1ccc(NC(=O)CNC(=O)c2ccc(OC)cc2)cc1	-3	11	-4	-17	7	26	/
CCN1CCN(C(=O)CN2C(=O)c3ccccc3S2(=O)=O)CC1	-5	-4	-16	-13	8	9	/
NC(=O)N1c2ccccc2C=Cc2ccccc21	-18	17	-9	-8	-5	15	/
CCOc1cc(CNC(C)(C)CO)cc(Br)c1OCc1ccc(Cl)cc1Cl	13	24	14	/	14	96*	49*	FLuc counter=37*
CCc1ccc(O)c(CNCCNCc2cc(CC)ccc2O)c1	23	-6	28	13	31	72*	37
CC1CCN(c2ccc(-c3cccs3)nn2)CC1	28	-14	10	32	31	55*	64*	FLuc counter=40*
OC(CNCc1ccc(-c2ccccc2)cc1)c1ccccc1 (stereo not given)	6	17	-3	62	39	53*	58*	FLuc counter=27
C=CCc1cccc(/C=N/NC(=O)C[n+]2ccccc2)c1O	54	2	4	73	11	7	/
COCCCN1CCN(C2Cc3ccccc3Sc3ccc(Cl)cc32)CC1 (stereo not given)	2	-14	6	5	-5	43	/
Nc1ncc(S(=O)(=O)c2ccc([N+](=O)[O-])cc2)s1	/	/	7	/	/	/	/
COc1cc(NC(=O)c2ccc(Cl)cc2Cl)ccc1-c1cc2ccccc2oc1=O	8	14	11	4	26	57*	26
